TDP1 cell noCPT: qHTS for Inhibitors of human tyrosyl-DNA phosphodiesterase 1 (TDP1): qHTS in cells in absence of CPT; DT40 Tdp1-/- hTDP1 cells, no CPT, ATP luminescence, 48 h; Potency, µM (top dose mostly 46.2 µM), inactives show at the top dose activity change, negative = growth inhibition, actives largely listed as inhibitors; 420,000 compounds, 15% hits; AID 686978, 2013; also: potency is read from the fitted curve at half-maximal effect; % is scaled to controls: 0 for no effect and ±100 for the full control effect; nearly all actives have a fitted effect of over 55% in size
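Compound effects on proliferation are scored in DT40 Tdp1-/-;hTDP1 cells in the absence of CPT. ATP levels (CellTiter-Glo luminescence) are recorded after a ≥48 hr, 37 °C incubation.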
IL-1B inflam inh: blocks inflammasome-driven IL-1 beta release | AID 743279 | activity change, % at 57.5 µM | THP-1 LPS/ATP IL-1B secretion, AlphaLISA, 16 h; active compounds read low | 360,000 compounds, 4.7% hits; in the data active = activity change below about -50%; inconclusive = mostly about -30% to -49%; also: % is scaled to controls: 0 for no effect and ±100 for the full control effect
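THP-1 cells pretreated 1 hr with compounds (up to 57.5 uM final), then stimulated with LPS (250 ng/mL final) plus ATP (1.25 mM final); secreted IL-1B measured by AlphaLISA after 16 hr, decreased signal indicating inhibition.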
HepG2 viability: counter-screen for TGF-b inhibitors: cytotoxicity in HepG2 cells; AID 588856; 410,000 compounds, 0.76% hits; Potency, µM (highest dose often 46.1 µM), for the others: at the top dose activity change, negative = cytotoxicity, actives largely listed as cytotoxic; HepG2 CAGA-GFP viability, ATP luminescence, 18 h; also: potency is read from the fitted curve at half-maximal effect
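CellTiter-Glo luminescence gave cytotoxicity after 18 hours at 37 degrees C. The cells were HepG2 CAGA-GFP in 1% FBS DMEM, stimulated with 500 pg/mL TGF-beta after compound addition. %Activity was normalised to no-cell wells (complete cell-killing) and DMSO (no toxicity), and curves were fitted and classified.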
TGFb SMAD3 inh: inhibitors of TGF-b signaling | HepG2 CAGA-GFP TGF-b/SMAD3 reporter, GFP fluorescence, 18 h; TGF-beta stimulated, 500 pg/mL final | Potency, µM (titrated, usually from 46.1 µM), inactives show at the top dose activity, negative = inhibition, hits mostly inhibitors | 410,000 compounds, 1.2% hits; also: potency is read from the fitted curve at half-maximal effect; % is scaled to controls: 0 for no effect and ±100 for the full control effect; nearly all actives have a fitted effect of over 65% in size
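Inhibition was scored as loss of TGF-beta-induced (500 pg/mL final, 18 hours, 37 degrees C) GFP in HEPG2 cells carrying a CAGA-GFP reporter, in DMEM with 1% FBS. Well GFP was summed per cell; Activity was normalised to unstimulated and stimulated DMSO wells, then concentration-response fitting.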
TDP1 cell CPT: growth inhibition of DT40 Tdp1-/-;hTDP1 cells with camptothecin (screen for TDP1 inhibitors). chicken DT40 Tdp1-/-;hTDP1 cells + 20 nM CPT, ATP luminescence, 48 h. Potency, µM (top dose mostly 46.2 µM), for the others: at the highest dose activity change, negative = growth inhibition, usual class: inhibitors. 420,000 compounds, 12% hits. AID 686979; also: potency is read from the fitted curve at half-maximal effect; % is scaled to controls: 0 for no effect and ±100 for the full control effect; nearly all actives have a fitted effect of over 55% in size
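Cell growth measured by CellTiter-Glo luminescence after a minimum 48 h, 37 C compound exposure with 20 nM CPT in Tdp1-knockout DT40 cells stably expressing hTDP1, seeded 400/well; qHTS titration format.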
TDP1 inh: blocks human tyrosyl-DNA phosphodiesterase 1; recombinant TDP1, AlphaScreen DNA substrate cleavage; 350,000 compounds, 0.28% hits; Potency, µM (series often up to 130 µM), inactives show at the top dose activity change, negative = inhibition, usual class: inhibitors; AID 485290; also: potency is read from the fitted curve at half-maximal effect; % is scaled to controls: 0 for no effect and ±100 for the full control effect; nearly all actives have a fitted effect of over 40% in size
Target sequence (Q9NUW8 whole entry, looked up): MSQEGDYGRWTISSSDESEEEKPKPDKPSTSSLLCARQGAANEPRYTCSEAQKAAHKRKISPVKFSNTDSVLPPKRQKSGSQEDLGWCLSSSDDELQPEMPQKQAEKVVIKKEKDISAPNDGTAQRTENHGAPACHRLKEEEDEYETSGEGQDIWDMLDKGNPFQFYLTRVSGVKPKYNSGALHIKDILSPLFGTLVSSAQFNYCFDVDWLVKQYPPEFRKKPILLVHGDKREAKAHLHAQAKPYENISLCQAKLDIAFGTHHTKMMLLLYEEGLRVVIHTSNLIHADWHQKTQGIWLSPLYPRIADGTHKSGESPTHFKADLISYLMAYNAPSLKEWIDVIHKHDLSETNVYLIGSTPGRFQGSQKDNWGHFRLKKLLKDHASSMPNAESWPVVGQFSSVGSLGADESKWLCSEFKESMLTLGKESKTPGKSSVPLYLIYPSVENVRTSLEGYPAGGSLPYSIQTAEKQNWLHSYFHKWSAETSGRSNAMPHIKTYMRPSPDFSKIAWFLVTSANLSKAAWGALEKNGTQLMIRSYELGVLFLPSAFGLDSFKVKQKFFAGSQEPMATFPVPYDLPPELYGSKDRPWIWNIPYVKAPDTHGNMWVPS
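Recombinant E. coli-expressed Tdp1 (1 nM) preincubated with compound 15 min at RT, then 5'-biotin/3'-phosphotyrosine-FITC DNA substrate (15 nM) added for 5 min. AlphaScreen beads (10 ug/ml) added, 10 min RT; tyrosine-FITC cleavage read as signal loss.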
The depositor's hits bear a star; i = inactive; ? = inconclusive; / = no result shown; [ ] = dose if it differs, or a comment. An excerpt weighted towards active compounds, which were near 18% of everything screened. Unless noted, calls follow the shape of the dose curve; as a rule, active = well fitted curve in the direction sought with a large enough effect; inconclusive = small, poorly fitted or top-dose-only effect, or another doubt; inactive = no such curve, though single readings can be large; an effect the other way counts as inactive or inconclusive.

SMILES	TDP1 cell noCPT	IL-1B inflam inh	HepG2 viability	TGFb SMAD3 inh	TDP1 cell CPT	TDP1 inh
CCOC(=O)C1CCN(c2cc(C)nc3c(-c4ccccc4OC)c(C)nn23)CC1	18.4µM*	/	-10.1%	0.0%	18.4µM*	-1.9%
CCN(CC)c1ccc(C2Nc3cccc4cccc(c34)N2)cc1	16.4µM*	-7.8	-12.6%	2.6%	?	/
Cc1cc(N2CCC(N(C)C3CCCC3)CC2)nc2cc(O)ccc12	18.4µM*	-21.5	1.5%	17.8%	?	7.6%
Cc1ccc2[nH]c3c(=O)n(CC(=O)N(C)c4cc(Cl)ccc4C)ncc3c2c1	14.6µM*	/	-0.6%	11.6%	18.4µM*	-2.1%
Cc1ccc(N(C)C(=O)Cn2ncc3c([nH]c4ccccc43)c2=O)cc1C	?	/	-26.1%	-2.0%	11.6µM*	2.5%
CC(C)c1ccccc1NC(=O)COc1ccc2c(=O)c(Oc3ccc4ccccc4c3)coc2c1	/	/	/	/	/	5.3%
Cc1ccc(S(=O)(=O)Nc2ccc(-n3cnnn3)cc2)cc1	-37.1%	-2.1	-3.6%	3.7%	-12.5%	1.9%
COc1ccc(CCN2C(=O)CCC2(C)c2nnnn2Cc2ccccc2)cc1OC (stereo not given)	-21.8%	17.2	/	/	-26.7%	/
CCOc1cc(C(=O)Nc2ccccc2F)cc(Br)c1OCC	?	0.0	4.2%	-7.6%	20.6µM*	0.0%
Cc1cc(-c2cn3ccccc3n2)c(C)n1-c1ccccc1	16.4µM*	-10.7	-10.2%	?	?	10.3%
Cc1nc2cnc(N(C)C)nc2n(Cc2cccs2)c1=O	-28.8%	/	/	/	-14.2%	/
C#CCN(C[C@H]1[C@H](OC(=O)NC2CC2)[C@H](OC(=O)NC2CC2)C[C@@H](C(=O)OC)[C@H]1C(=O)OC)S(=O)(=O)c1ccc(C)cc1	?	-25.3	-3.9%	1.0%	-28.0%	/
COc1ccccc1CN1CN(S(=O)(=O)c2ccccc2)c2nc3ccccc3nc21	?	6.9	2.7%	-3.4%	14.6µM*	/
CCC(NC(=O)Nc1cc(Cl)ccc1OC)c1c(-n2cccc2)sc2c1CCN(C)C2 (stereo not given)	?	/	-102.7%	?	?	9.9%
O=S1(=O)C=C(SCc2cccc(Cl)c2)Nc2ccccc21	-27.1%	-50.6*	1.7%	-14.4%	?	3.2%
O=C1/C(=C/N(C(=O)c2ccco2)c2ccc(Cl)cc2)Sc2ccccc21	16.4µM*	?	-13.0%	-1.0%	23.1µM*	2.7%
CCc1nc2c(OCc3c(C)noc3C)cccn2c1N(C=O)Cc1ccc(OC)cc1	14.6µM*	5.7	-16.5%	22.6%	23.1µM*	/
COC(=O)c1ccc2c(=O)[nH]c(COC(=O)CCC(=O)c3ccc(Cl)cc3)nc2c1	2.7%	-1.0	4.3%	-3.7%	14.1%	4.2%[0.505 µM]
CSCC[C@H](NC(=O)[C@H](CC(C)C)N(C)C(=O)[C@@H]1CCCN1C(=O)[C@H](Cc1ccccc1)NC(=O)[C@H](Cc1ccccc1)NC(=O)CCC(C)N)C(=O)O (stereo not given in full)	/	/	/	/	/	10.2%
CC(C)C(=O)N[C@H]1CCC2C3CC=C4C[C@@H](O)CC[C@]4(C)C3CC[C@@]21C (stereo not given in full)	?	61.8	-4.6%	2.8%	-29.3%	0.2%
CC(C)C(N)c1csc(Nc2ccccn2)n1 (stereo not given)	-19.2%	-11.4	-1.4%	23.2%	8.2%	/
O=C(/C(C=Nc1ccc(Br)cc1)=C(/O)c1ccco1)C(F)(F)F	-12.8%	-8.5	-4.0%	17.6%	-6.0%	0.6%
CCCCn1c(=O)[nH]c(=O)c2c1nc(-c1ccc(-c3ccc(F)cc3)o1)n2C	?	32.5	-9.5%	-0.7%	?	/
Cc1onc(-c2ccccc2)c1C(=O)N[C@@H]1C(=O)N2C1SC(C)(C)[C@@H]2C(=O)O (stereo not given in full)	-1.1%	8.6	-8.5%	17.0%	-5.1%	/
COc1cccc(-c2nc(NCCc3c[nH]c4ccc(OC)cc34)c3ccccc3n2)c1	?	/	/	/	?	13.6%[56.1 µM]
SMILES	TDP1 cell noCPT	IL-1B inflam inh	HepG2 viability	TGFb SMAD3 inh	TDP1 cell CPT	TDP1 inh
COc1cccc(/C=N/NC(=O)CNC(=O)COc2cccc(C)c2)c1O	18.4µM*	229.2	-17.4%	?	7.31µM*	0.0%
Cc1ccn2c(Nc3ccccc3)c(-c3c[nH]c4ccccc34)nc2c1	?	/	-66.7%	?	16.4µM*	9.1%
CCc1nc2c(OCc3ccc(F)c(F)c3)cccn2c1N(C)C(=O)c1ccc(C)cc1	9.2µM*	-15.1	-49.8%	?	23.1µM*	/
COc1ccc(Cn2c(CNC(=O)Cc3ccc(OC)c(OC)c3)nc3cccnc32)cc1	-25.2%	/	-1.9%	-7.8%	-19.1%	7.7%
CCc1ccc2c(c1)NC(c1cccs1)=NC(c1ccc(F)cc1)=N2	23.1µM*	/	-40.3%	?	23.1µM*	4.7%
CCCc1nc(SCC(=O)N2CCN(c3ccccc3)CC2)c2c(=O)n(C)c(=O)n(C)c2n1	7.31µM*	16.1	5.0%	1.9%	6.51µM*	2.6%
Cc1ccc(OCc2nc(-c3ccc(C(=O)N4CCN(c5cc(Cl)ccc5C)CC4)cc3)oc2C)cc1	11.6µM*	/	11.2%	2.1%	23.1µM*	2.0%
Cc1ccn2c(Nc3ccc4c(c3)OCCO4)c(-c3ccccc3O)nc2c1	?	/	-6.8%	15.0%	?	2.1%[12.3 µM]
CCOC(=O)C1(C)CCCN(C(=O)c2c(-c3ccccc3)noc2C)C1 (stereo not given)	?	18.3	-13.7%	8.2%	13µM*	/
COc1ccccc1CC(=O)Nc1ccc(-c2noc(COc3cccc(C)c3C)n2)cc1	13µM*	-8.5	40.5%	?	18.4µM*	3.9%
CN(Cc1ccccc1)c1ncnc(N)c1[N+](=O)[O-]	?	-16.9	-0.3%	-13.5%	-28.1%	1.2%
O=C(Cc1ccc(-n2c(=O)[nH]c3ccsc3c2=O)cc1)N1CCN(c2ccc(Cl)cc2)CC1	?	-75.2*	17.5%	4.9%	?	3.4%
COC(=O)[C@]1(C)N[C@H](CN(C)C(=O)C2CCCCC2)[C@@H]2C(=O)N(Cc3ccccc3)C(=O)[C@@H]21	12.4%	12.5	6.3%	4.1%	-2.9%	1.5%
CC(C)(C)C(=O)Nc1ccc(S(=O)(=O)NC2=NCCCCC2)cc1	-26.7%	6.1	2.0%	6.2%	?	3.6%
